The supplement of paper PMC10849652
Targets with a hit are over-represented here; the source holds about 7,900 in all. About 0.6% of all pairs of compound and target were hits. A number with no mark means an inactive call.

Assays:
Experiment in all cases: log2 fold change, soluble protein after heating vs DMSO (PISA); higher = thermal stabilisation; K562 cells, 10 uM, 30 min; active = over 0.2 and 3.5 SD of the protein, either way, in both replicates (recomputed)
[1] = compound: CC1=C(C=C(C=C1)NC(=O)C2=CC(=CC=C2)C(C)(C)C#N)NC3=CC4=C(C=C3)N=CN(C4=O)C
Summary of the method: (§1)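 For each measurement, 10 μM compound was applied for 30 min to K562 cells at 2×10^6 cells/mL. Aliquots were heated for 3 min across 48°C-58°C, pooled, and extracted in PBS with 0.5% NP-40 at 4°C; the supernatant after 21,000xg for 90 min was soluble protein. This was quantified by TMTpro 16plex LC-MS/MS with channel sums equalised, and thermal stability was reported relative to control samples from duplicates, on a log2 fold-change scale.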

[2] = compound: CC1=C(C=C(C=C1)NC(=O)C2=CC(=CC=C2)N(C)C)NC(=O)C3=CC=C(C=C3)O
Summary of the method: as §1

[3] = compound: CC1=CC=C(C=C1)SC2=C3C=C(SC3=CN=C2)C(=O)N
Summary of the method: as §1

[4] = compound: CC1=NC(=CC=C1)C2=C(N=C(N2)C(C)(C)C)C3=CC4=NC=CN=C4C=C3
Summary of the method: as §1

[5] = compound: CCCCN(Cc1ccc(C(=O)NO)cc1)C(=O)Nc1ccccc1 [Nexturastat A]
Summary of the method: as §1

[6] = compound: CCCS(=O)(=O)Nc1ccc(F)c(C(=O)c2c[nH]c3ncc(-c4ccc(Cl)cc4)cc23)c1F [vemurafenib]
Summary of the method: as §1

[7] = compound: CCCS(=O)(=O)Nc1ccc(F)c(C(=O)c2c[nH]c3ncc(Cl)cc23)c1F
Summary of the method: as §1

[8] = compound: CCCc1cc(C)[nH]c(=O)c1CNC(=O)c1cc(-c2ccnc(N3CCN(C)CC3)c2)cc2c1cnn2C(C)C
Summary of the method: as §1

[9] = compound: CCN(CC)Cc1ccc2cc(COC(=O)Nc3ccc(C(=O)NO)cc3)ccc2c1 [givinostat]
Summary of the method: as §1

[10] = compound: CCN(CCCOc1ccc2c(Nc3cc(CC(=O)Nc4cccc(F)c4)[nH]n3)ncnc2c1)CCOP(=O)(O)O [barasertib]
Summary of the method: as §1

Sequence of UniProt Q7L1Q6 (Q7L1Q6 whole entry, looked up): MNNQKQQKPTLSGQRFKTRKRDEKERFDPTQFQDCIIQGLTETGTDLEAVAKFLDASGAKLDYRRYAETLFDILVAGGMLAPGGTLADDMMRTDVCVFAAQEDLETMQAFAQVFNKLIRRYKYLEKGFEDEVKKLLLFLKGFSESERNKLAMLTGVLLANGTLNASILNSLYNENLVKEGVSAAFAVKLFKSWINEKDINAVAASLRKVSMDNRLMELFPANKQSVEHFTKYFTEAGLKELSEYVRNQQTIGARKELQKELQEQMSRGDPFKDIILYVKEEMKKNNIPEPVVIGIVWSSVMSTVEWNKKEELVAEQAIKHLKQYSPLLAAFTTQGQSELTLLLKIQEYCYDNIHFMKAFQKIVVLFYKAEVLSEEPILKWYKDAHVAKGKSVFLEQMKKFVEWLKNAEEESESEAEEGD
Sequence of UniProt Q9Y679 (Q9Y679 whole entry, looked up): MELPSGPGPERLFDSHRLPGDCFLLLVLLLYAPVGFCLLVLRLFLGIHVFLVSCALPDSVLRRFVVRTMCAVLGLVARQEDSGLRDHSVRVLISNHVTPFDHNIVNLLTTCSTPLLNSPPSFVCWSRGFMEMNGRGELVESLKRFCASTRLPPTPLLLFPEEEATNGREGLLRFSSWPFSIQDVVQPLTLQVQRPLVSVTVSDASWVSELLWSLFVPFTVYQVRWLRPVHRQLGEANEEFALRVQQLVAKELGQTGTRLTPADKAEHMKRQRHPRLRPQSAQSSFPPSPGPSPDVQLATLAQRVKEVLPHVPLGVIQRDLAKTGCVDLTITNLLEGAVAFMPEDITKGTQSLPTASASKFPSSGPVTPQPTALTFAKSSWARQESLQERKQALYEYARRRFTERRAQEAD
Sequence of UniProt P54707 (P54707 whole entry, looked up): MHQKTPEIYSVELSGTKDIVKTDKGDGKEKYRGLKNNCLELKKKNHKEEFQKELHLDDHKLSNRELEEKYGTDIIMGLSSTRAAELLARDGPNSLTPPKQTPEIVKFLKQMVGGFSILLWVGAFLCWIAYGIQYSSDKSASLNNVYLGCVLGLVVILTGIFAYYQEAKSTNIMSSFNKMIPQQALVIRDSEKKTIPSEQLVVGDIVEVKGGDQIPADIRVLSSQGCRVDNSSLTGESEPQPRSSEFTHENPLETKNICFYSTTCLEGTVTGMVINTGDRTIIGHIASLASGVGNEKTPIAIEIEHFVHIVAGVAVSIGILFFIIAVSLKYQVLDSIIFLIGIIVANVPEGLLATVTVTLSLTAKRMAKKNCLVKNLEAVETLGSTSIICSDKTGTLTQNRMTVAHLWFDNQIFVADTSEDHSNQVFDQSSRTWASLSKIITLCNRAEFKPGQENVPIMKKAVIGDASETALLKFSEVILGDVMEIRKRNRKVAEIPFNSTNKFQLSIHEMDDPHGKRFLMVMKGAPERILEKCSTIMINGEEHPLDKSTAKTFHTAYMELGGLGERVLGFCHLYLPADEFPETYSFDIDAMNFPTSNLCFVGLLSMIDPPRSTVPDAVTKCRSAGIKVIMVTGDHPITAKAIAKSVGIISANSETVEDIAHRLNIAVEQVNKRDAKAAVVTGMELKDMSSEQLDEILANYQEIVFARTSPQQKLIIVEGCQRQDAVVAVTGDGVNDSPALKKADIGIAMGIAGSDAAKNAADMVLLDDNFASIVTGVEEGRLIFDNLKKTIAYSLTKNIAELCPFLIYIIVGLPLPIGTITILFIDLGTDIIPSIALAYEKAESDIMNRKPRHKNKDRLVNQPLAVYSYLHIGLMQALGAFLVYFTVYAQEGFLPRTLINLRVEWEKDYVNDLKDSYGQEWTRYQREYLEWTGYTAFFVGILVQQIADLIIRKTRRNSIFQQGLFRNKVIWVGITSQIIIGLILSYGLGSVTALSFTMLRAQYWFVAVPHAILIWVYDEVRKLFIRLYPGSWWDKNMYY
Sequence of UniProt O60566 (O60566 whole entry, looked up): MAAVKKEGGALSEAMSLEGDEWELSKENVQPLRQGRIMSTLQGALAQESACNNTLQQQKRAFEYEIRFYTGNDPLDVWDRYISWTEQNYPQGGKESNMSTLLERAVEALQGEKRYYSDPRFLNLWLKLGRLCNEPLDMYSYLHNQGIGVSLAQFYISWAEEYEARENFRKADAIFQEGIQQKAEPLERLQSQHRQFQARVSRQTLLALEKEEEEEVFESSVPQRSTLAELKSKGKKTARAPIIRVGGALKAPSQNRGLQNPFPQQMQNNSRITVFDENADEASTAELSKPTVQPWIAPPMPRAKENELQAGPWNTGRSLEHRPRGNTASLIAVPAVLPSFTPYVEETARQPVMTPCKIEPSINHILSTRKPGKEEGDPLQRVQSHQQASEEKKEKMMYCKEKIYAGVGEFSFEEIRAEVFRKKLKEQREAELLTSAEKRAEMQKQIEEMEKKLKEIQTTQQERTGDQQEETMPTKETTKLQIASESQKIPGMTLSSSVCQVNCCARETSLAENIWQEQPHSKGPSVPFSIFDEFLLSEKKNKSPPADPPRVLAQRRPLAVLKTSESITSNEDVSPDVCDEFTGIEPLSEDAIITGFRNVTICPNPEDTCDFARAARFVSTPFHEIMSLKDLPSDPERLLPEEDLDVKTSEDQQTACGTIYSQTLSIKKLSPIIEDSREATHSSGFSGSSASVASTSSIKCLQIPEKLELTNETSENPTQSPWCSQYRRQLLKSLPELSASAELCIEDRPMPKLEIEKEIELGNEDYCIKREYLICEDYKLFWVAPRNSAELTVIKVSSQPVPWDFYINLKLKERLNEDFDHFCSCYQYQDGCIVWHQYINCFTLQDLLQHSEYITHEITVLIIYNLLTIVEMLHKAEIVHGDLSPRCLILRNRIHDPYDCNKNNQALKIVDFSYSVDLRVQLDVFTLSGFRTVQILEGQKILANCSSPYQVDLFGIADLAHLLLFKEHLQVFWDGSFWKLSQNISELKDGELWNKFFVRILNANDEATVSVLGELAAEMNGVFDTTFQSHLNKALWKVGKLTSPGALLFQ
Sequence of UniProt Q9P287 (Q9P287 whole entry, looked up): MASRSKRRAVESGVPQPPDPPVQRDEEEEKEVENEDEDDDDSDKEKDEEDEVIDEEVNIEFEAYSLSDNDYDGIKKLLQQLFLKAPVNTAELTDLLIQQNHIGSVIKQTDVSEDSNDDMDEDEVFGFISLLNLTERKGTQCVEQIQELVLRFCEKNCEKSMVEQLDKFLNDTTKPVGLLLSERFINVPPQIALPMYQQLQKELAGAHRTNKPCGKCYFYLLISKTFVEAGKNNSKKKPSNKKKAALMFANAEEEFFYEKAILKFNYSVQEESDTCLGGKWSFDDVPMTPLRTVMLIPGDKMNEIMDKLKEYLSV
Sequence of UniProt P40616 (P40616 whole entry, looked up): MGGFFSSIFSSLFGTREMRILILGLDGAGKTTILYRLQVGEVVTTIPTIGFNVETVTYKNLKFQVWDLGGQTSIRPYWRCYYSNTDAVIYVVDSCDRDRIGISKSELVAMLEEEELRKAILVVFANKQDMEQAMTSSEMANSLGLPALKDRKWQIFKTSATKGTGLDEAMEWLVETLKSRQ
Sequence of UniProt Q96CW1 (Q96CW1 whole entry, looked up): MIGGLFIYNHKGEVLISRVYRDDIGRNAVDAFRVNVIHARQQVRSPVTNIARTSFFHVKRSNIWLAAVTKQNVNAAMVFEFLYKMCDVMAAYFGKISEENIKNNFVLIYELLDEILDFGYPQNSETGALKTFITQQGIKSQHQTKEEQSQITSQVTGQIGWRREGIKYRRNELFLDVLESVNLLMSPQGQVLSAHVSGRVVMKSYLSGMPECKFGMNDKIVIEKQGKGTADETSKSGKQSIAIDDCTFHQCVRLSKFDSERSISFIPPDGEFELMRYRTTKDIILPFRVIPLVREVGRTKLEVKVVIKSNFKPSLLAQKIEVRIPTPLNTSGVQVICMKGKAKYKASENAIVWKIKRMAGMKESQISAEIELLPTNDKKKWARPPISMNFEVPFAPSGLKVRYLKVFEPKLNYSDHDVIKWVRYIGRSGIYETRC
Sequence of UniProt Q4L235 (Q4L235 whole entry, looked up): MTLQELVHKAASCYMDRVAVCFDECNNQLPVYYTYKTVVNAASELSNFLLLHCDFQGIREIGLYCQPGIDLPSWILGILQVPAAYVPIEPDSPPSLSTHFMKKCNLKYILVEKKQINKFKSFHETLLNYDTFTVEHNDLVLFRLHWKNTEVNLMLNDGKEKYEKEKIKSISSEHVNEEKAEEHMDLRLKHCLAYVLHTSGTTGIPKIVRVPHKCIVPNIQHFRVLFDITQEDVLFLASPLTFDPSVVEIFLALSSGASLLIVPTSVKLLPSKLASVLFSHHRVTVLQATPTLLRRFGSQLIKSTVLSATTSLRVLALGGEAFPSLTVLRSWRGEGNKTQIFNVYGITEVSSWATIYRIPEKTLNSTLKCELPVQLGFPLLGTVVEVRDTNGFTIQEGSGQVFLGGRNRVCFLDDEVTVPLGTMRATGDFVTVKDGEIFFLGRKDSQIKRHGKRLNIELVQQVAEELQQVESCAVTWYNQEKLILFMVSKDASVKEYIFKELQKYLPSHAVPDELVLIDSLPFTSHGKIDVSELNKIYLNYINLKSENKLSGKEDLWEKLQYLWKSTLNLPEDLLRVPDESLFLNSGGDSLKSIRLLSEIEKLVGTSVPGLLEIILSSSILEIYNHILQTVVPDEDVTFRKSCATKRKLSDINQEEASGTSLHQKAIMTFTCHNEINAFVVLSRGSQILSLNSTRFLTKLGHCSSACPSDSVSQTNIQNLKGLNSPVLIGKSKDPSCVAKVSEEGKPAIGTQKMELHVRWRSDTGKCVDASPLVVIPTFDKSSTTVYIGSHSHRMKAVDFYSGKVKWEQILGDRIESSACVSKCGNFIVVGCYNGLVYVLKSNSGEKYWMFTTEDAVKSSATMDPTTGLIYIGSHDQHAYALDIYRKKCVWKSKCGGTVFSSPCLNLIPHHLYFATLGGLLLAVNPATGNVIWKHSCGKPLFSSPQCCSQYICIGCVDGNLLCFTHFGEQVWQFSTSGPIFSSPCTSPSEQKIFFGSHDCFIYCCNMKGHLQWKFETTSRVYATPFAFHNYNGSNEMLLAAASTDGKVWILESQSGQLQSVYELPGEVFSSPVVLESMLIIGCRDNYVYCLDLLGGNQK

| Target | log2 fold change [1] | log2 fold change [2] | log2 fold change [3] | log2 fold change [4] | log2 fold change [5] | log2 fold change [6] | log2 fold change [7] | log2 fold change [8] | log2 fold change [9] | log2 fold change [10] |
| --- | --- | --- | --- | --- | --- | --- | --- | --- | --- | --- |
| APOBEC3G (UniProt Q9HC16) | -0.019 | 0.069 | -0.064 | -0.014 | 0.172 | 0.069 | -0.083 | 0.051 | 0.129 | 0.019 |
| ATR (UniProt Q13535) | -0.012 | -0.022 | 0.013 | -0.126 | 0.005 | 0.035 | -0.001 | 0.015 | 0.039 | 0.037 |
| ARPP19 (UniProt P56211) | -0.012 | 0.199 | 0.057 | 0.125 | -0.04 | 0.041 | 0.043 | -0.106 | -0.003 | -0.012 |
| ARMC10 (UniProt Q8N2F6) | 0.03 | -0.087 | -0.019 | -0.046 | 0.056 | 0.12 | 0.074 | 0.072 | 0.063 | 0.019 |
| APOB (UniProt P04114) | -0.039 | 0.134 | 0.146 | 0.032 | -0.049 | -0.006 | 0.095 | -0.853 (active) | 0.074 | -0.012 |
| ARFIP1 (UniProt P53367) | -0.031 | 0.042 | 0.022 | -0.006 | -0.081 | -0.026 | 0.084 | 0.045 | 0.058 | 0.046 |
| AASDH (UniProt Q4L235) | -0.001 | 0.024 | -0.043 | -0.056 | 0.179 | 0.094 | 0.103 | 0.149 | 0.033 | 0.09 |
| B4GALNT1 (UniProt Q00973) | 0.075 | -0.028 | -0.109 | 0.005 | 0.096 | -0.172 | -0.044 | -0.028 | -0.123 | 0.104 |
| ACAP2 (UniProt Q15057) | -0.046 | 0 | -0.038 | 0.033 | 0 | 0.046 | 0.057 | -0.04 | 0.028 | 0 |
| ARL1 (UniProt P40616) | 0.057 | -0.012 | 0.162 | 0.054 | -0.119 | 0.037 | 0.116 | 0.071 | 0.07 | 0.007 |
| BZW1 isoform 3 (UniProt Q7L1Q6) | 0.064 | -0.014 | 0.036 | 0.038 | 0.016 | 0.107 | 0.126 | 0.105 | 0.084 | 0.06 |
| ATP1A4 (UniProt Q13733) | 0.017 | 0.029 | 0.141 | 0.065 | -0.03 | -0.137 | -0.08 | -0.026 | -0.216 | 0 |
| ATAD1 (UniProt Q8NBU5) | 0.019 | -0.034 | 0.012 | -0.012 | -0.305 | 0.076 | 0.022 | 0.045 | 0.046 | 0.055 |
| AUP1 (UniProt Q9Y679) | 0.054 | 0.021 | 0.009 | -0.005 | -0.048 | 0.121 | 0.058 | -0.056 | 0.028 | 0.06 |
| ARMC8 (UniProt Q8IUR7) | 0.017 | 0.039 | -0.049 | 0.006 | -0.002 | -0.017 | 0.027 | 0.065 | 0 | -0.025 |
| ACIN1 (UniProt Q9UKV3) | -0.028 | 0.039 | -0.015 | -0.013 | 0.044 | 0 | 0.014 | 0.023 | 0.105 | -0.008 |
| ADPRHL2 (UniProt Q9NX46) | 0.022 | -0.06 | 0.007 | 0.111 | -0.077 | 0.126 | 0.076 | -0.003 | 0.004 | 0.043 |
| AP2M1 (UniProt Q96CW1) | 0.022 | -0.019 | -0.023 | 0.002 | 0.073 | -0.006 | 0.014 | -0.049 | 0.031 | -0.074 |
| BRAP (UniProt Q7Z569) | 0.057 | 0.075 | 0.023 | 0.029 | -0.031 | 0.037 | 0.151 | 0.08 | -0.081 | 0.08 |
| AGPAT3 isoform 3 (UniProt Q9NRZ7) | 0.019 | 0 | 0.016 | 0.003 | -0.076 | -0.001 | 0.043 | -0.039 | 0.008 | 0.057 |
| AP2B1 isoform 2 (UniProt P63010) | 0.016 | 0.018 | 0.021 | 0.018 | 0.033 | 0.031 | 0.039 | -0.021 | 0.015 | -0.013 |
| AK6 (UniProt Q9Y3D8) | 0.02 | -0.04 | 0.012 | 0.032 | -0.056 | 0.1 | 0.053 | 0.076 | 0.083 | 0.138 |
| ARL6IP4 (UniProt Q66PJ3) | -0.048 | 0.016 | -0.005 | 0 | 0.001 | -0.07 | -0.019 | -0.038 | 0.005 | -0.01 |
| ATP12A isoform 2 (UniProt P54707) | -0.001 | -0.006 | 0 | 0.005 | -0.132 | -0.03 | -0.072 | -0.021 | -0.009 | 0.015 |
| BUB1B isoform 3 (UniProt O60566) | 0.004 | -0.031 | 0.059 | -0.014 | 0.087 | 0.058 | 0.14 | 0.043 | 0.118 | 0.034 |
| ASNS (UniProt P08243) | 0.008 | 0.007 | 0.026 | 0.025 | -0.045 | 0.007 | 0.013 | 0 | -0.004 | -0.004 |
| BCCIP (UniProt Q9P287) | -0.023 | -0.015 | -0.009 | -0.01 | -0.002 | 0.02 | 0.036 | -0.004 | 0.035 | 0.033 |
| AMD1 (UniProt P17707) | 0.013 | -0.142 | 0.049 | 0.078 | -0.048 | -0.126 | 0.041 | -0.027 | 0.07 | 0.016 |
| ACSL4 (UniProt O60488) | 0.018 | -0.051 | 0.418 (active) | -0.002 | 0.233 | 0.021 | 0.104 | 0.053 | 0.047 | 0.034 |
| ABHD16A (UniProt O95870) | 0.01 | -0.084 | -0.051 | -0.057 | 0.118 | -0.001 | -0.036 | 0.09 | 0.037 | 0.008 |
